Myeloid diff MLP = promotes myeloid progenitor differentiation; calls only at 10 µM; AID 624256; ER-HoxA9 myeloid progenitors, lysozyme-GFP differentiation, flow cytometry; 360,000 tested, 1% active;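 active means normalized GFP-positive differentiation at or above the plate's own cutoff, the solvent-only control mean plus 3 SD; inconclusive means no clear call, values can overlap the other calls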;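 further: cells exposed to compound for four days before flow analysis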
ABCB6 inh 2 = inhibitors of human ABC transporter ABCB6 | AID 602162 | 360,000 tested, 0.19% active | Q9NP58 | K562-ABCB6 porphyrin accumulation, flow cytometry, 1 h; stronger effect = lower value | fluorescence ratio to DMSO, % at 10 µM;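 active means fluorescence ratio to DMSO below 75%, the collection mean minus 3 SD; inconclusive means too few cells collected in the well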;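 further: signal is porphyrin accumulated inside mitochondria; 100% equals median channel fluorescence of DMSO control wells; lower ratio means ABCB6 inhibition with less porphyrin fluorescence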
Target sequence (Q9NP58 whole entry, looked up): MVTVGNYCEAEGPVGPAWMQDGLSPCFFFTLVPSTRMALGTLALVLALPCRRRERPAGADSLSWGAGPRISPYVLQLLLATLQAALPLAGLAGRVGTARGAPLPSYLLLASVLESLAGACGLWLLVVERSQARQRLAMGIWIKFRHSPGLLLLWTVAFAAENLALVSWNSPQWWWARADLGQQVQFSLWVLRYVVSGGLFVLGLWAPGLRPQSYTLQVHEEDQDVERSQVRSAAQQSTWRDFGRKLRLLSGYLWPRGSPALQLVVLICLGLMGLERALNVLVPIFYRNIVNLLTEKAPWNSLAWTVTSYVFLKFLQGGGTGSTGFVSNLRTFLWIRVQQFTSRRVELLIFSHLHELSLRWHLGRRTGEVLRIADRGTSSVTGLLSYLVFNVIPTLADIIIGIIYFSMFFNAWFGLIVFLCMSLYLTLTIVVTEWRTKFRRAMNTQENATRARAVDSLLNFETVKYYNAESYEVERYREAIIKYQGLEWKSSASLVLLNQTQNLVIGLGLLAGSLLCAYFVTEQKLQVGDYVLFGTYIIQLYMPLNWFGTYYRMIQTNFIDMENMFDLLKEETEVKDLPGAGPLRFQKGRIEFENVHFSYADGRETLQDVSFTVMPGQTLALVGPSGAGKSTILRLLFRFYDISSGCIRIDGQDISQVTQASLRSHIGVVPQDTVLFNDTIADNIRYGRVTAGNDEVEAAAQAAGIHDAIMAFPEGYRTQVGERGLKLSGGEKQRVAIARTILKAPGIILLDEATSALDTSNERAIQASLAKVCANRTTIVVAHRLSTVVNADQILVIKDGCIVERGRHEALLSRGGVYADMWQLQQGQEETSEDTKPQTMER
Granule exo inh = lytic granule exocytosis inhibition. TALL-104 LAMP-1 surface exposure, flow cytometry; cells stimulated with thapsigargin and PMA. inhibition, % at 10 µM. 360,000 tested, 0.66% active;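 active means inhibition above about 55%, limit read from the data; inconclusive means no clear call, values can overlap the other calls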
An asterisk follows results filed as active; i = inactive; ? = inconclusive; nt = not tested or not shown; + = active, no number. This is a sample that favours compounds with a hit; in the whole collection about 1.8% have one here.

SMILES	Myeloid diff MLP	ABCB6 inh 2	Granule exo inh
O=c1[nH]c2ccc(S(=O)(=O)N3CCN(c4ccc(F)cc4)CC3)cc2o1	i	97	10
CCCCc1c(-c2ccc(OC)c(OC)c2)ncn1CCc1ccccc1OC	i	126	32
CC1=C(C(=O)N(C)C)CC(CC(=O)NCc2cccc3ccccc23)C(=O)N1Cc1ccccc1 (centres undefined)	i	100	-9
CCCCOc1ccc(S(=O)(=O)Nc2ccc(NC(C)=O)cc2)cc1	+	97	2
Cn1nnnc1Sc1c(Cl)cccc1[N+](=O)[O-]	i	98	3
N#Cc1cc2c(=O)n3ccccc3nc2n(Cc2cccnc2)c1=O	i	97	0
CN1c2ccccc2Oc2nnc(Cl)cc21	i	94	0
CCN(CC)c1ccc(/C=c2\sc3nc4ccccc4n3c2=O)c(O)c1	+	139	17
Cc1noc(/C=C/c2ccc(-c3ccccc3Cl)o2)c1[N+](=O)[O-]	+	955	0
O=C(CCc1ccccc1)Nc1ccccc1	i	94	-13
COc1ccc(/C=C/C(=O)O)cc1Cl	i	103	0
C[C@@H]1ON(C)[C@H]2C[C@H]3c4[nH]c5ccccc5c4CCN3C[C@@H]12	+	107	-2
O=C1/C(=C\c2ccc(O)c(O)c2)SC(=S)N1Cc1ccccc1	+	464	4
O=C(NN=Cc1c(O)ccc2ccccc12)c1ccc2c(c1)OCO2	i	98	-4
Cc1c(Cl)cccc1NC(=O)N1CCN(C(=O)c2ccco2)CC1	i	99	2
O=C(COC(=O)c1cc(=O)[nH]c2ccccc12)NCCc1ccccc1	i	96	-1
COc1ccc(N(CC(=O)Nc2cc(Cl)ccc2OC)S(=O)(=O)c2c(C)noc2C)cc1	+	103	-1
COc1ccc(N=CC2=C(O)c3ccccc3C2=O)cc1	i	89	0
O=C(NC12CC3CC(CC(C3)C1)C2)c1ccc(N2CCNCC2)c([N+](=O)[O-])c1	+	88	18
Cc1cc(C)cc(NC(=O)N2CCC(NC(=O)c3ccco3)CC2)c1	?	96	-8
COc1ccc(OC)c(C2=NOC(C(=O)Nc3ccccc3SC)C2)c1 (centres undefined)	i	107	0
CN(C)c1ccc(NC(=O)c2cccc([N+](=O)[O-])c2)c2ccccc12	+	142	-6
CCOC(=O)c1ccc(NS(=O)(=O)c2c(C)[nH]c(C)c2C(=O)N2CCCCC2)cc1	i	99	-10
Cn1nc(C(C)(C)C)cc1C(=O)N1CCC(C)(C(=O)NS(=O)(=O)C2CC2)C1 (centres undefined)	i	93	-1
O=C(NCc1ccco1)C1CCN(C(=O)c2ccc(Cl)cc2Cl)CC1	+	102	-6
SMILES	Myeloid diff MLP	ABCB6 inh 2	Granule exo inh
COc1ccc(C(=O)NC(=S)Nc2ccc(N3CCCC3)cc2)cc1	i	86	1
CCCCCCN1C[C@H](O)[C@@H](n2cc(COC(=O)c3ccccc3)nn2)C[C@@H]1c1ccccc1	i	101	3
CC(C)(C)OC(=O)C[C@@H]1C/C=C\C[C@@H](CC(=O)N(CCO)Cc2ccccc2)C(=O)NC[C@H](c2ccccc2)OC1=O	?	91	76*
CC(=O)N/N=C(/C)c1ccc(NC(=O)c2csc(C)c2C)cc1	i	94	-2
COc1ccccc1Cn1c(=S)[nH]c2cc(C(=O)N3CCC(C(N)=O)CC3)ccc2c1=O	+	96	-2
O=C(NCc1ccccc1)C(c1ccccn1)N(C(=O)c1csnn1)c1ccccc1F (centres undefined)	i	100	11
Cc1sc2ncnc(N3CCN(S(=O)(=O)c4ccc(C(C)(C)C)cc4)CC3)c2c1C	i	84	-1
C/C(=N\Nc1cc(C)nc(NCc2ccccc2)n1)c1cccc([N+](=O)[O-])c1	i	101	94*
Cc1ccc(S(=O)(=O)N2CC3(O)CN(C(=O)OC(C)C)N(C(=O)OC(C)C)CC3(OC(=O)NCc3ccco3)C2)cc1 (centres undefined)	i	92	0
CCCC(=O)Nc1cc(S(=O)(=O)N(CC)CC)ccc1Cl	i	90	-7
Cc1cc(/C=C2/SC(=S)N(c3ccc([N+](=O)[O-])cc3)C2=O)c(C)n1-c1cccnc1	i	124	58*
O=C(CCC(=O)N1CCOCC1)NCCc1ccc(Cl)cc1Cl	i	96	-5
Cc1ccc(-c2nc3ccc(Br)cn3c2Cc2cccc(Cl)c2)cc1	i	107	-1
COc1ccccc1NC(=O)C(=O)N/N=C/c1ccc([N+](=O)[O-])s1	+	111	0
COc1ccc(C2(c3ccc(OC)cc3)NC(=O)N(CC(=O)N3CCOCC3)C2=O)cc1	i	98	-1
O=C(CSc1nc2ccccc2c(=O)n1Cc1ccco1)c1ccccc1	i	93	4
CC(C)(C)OC(=O)NCCCCCO	i	100	1
N#Cc1ccc(N)cc1OCCCN1CCCCC1	i	96	-3
Cc1ccc(N(C)S(=O)(=O)c2ccc3c(c2)CC(C)N3C(=O)C2CC2)cc1 (centres undefined)	+	99	0
Cc1noc(C)c1COc1ccc(C(=O)OC(C)C(=O)Nc2ccc(S(=O)(=O)N3CCOCC3)cc2)cc1 (centres undefined)	i	95	1
O=C(COc1ccccc1Br)NCc1ccco1	i	88	-2
Cc1nonc1NC(=O)CSc1nc2c(C)cccc2cc1C#N	+	171	0
Oc1c(Cl)cc(Cl)cc1/C=C/c1ccc2cccc(O)c2n1	i	144	1
O=[N+]([O-])c1cc([N+](=O)[O-])c(Oc2ccc(Cl)c3cccnc23)cc1NN1CCCCC1	+	100	-1
CCCCC[C@@H](C)N1C[C@@H](COCc2ccccc2)Oc2cc(N3CC[C@@H](O)C3)ccc2S1(=O)=O	i	98	-3
SMILES	Myeloid diff MLP	ABCB6 inh 2	Granule exo inh
CN(C)c1ccc(N=Nc2ccc(S(N)(=O)=O)cc2)cc1	i	96	-3
Cn1nc(C(=O)Nc2cccc(S(N)(=O)=O)c2)c2ccccc2c1=O	i	97	-3
CC(C)(C)c1ccc(CC(=O)N2CCC2(C)C(=O)NCCC#N)cc1 (centres undefined)	i	97	-7
Cc1nnc(N/N=C/c2ccc(Br)cc2)n1N	i	100	78*
CCOC(=O)COc1ccc2ccccc2c1/C=C/[N+](=O)[O-]	i	91	5
Cc1ccc(O)c(N/C=C/C(=O)c2ccc(F)cc2)c1	i	97	-2
CC12CCC3C(=CCc4cc(O)ccc43)C1CC(=NO)C2O (centres undefined)	i	94	6
C=Cc1cnc([N+](=O)[O-])n1C	i	99	0
CCOC(=O)c1c2c(n(C)c1C)C(=O)C(=O)c1ccc(Br)cc1-2	nt	98	2
CC[C@]1(C(=O)OC)[C@H]2C(=O)N(Cc3ccccc3)C(=O)[C@H]2[C@H]2CN=C(SC)N21	i	99	-2
O=C(CNc1cccc([N+](=O)[O-])c1)N/N=C/c1ccc([N+](=O)[O-])o1	+	103	-1
O=C(Nc1ccccc1N1CCCC1)c1ccc([N+](=O)[O-])o1	+	99	?
